Peg3 promoter: Peg3 promoter activity inhibition; HeLa PEG-Prom luciferase reporter, luminescence, overnight; inhibition, % at 20 µM; actives 1.7% (n = 360,000); AID 588405;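 active means inhibition of at least 50% at 20 µM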
HIF-2a inh: HIF-2a inhibition. 786-0 RCC cells HIF-2a reporter, luciferase luminescence, overnight. AID 624352. inhibition, % at 18.8 µM. actives 0.72% (n = 360,000);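 active means inhibition of the luminescence signal of 40% or more relative to plate controls, in a single-dose primary screen at 18.75 µM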
TROY NFkB inh: inhibitors of TROY-dependent NF-kB signaling | Q293 LMP1-TROYcd NF-kB luciferase reporter, 4 h | inhibition, % at 10 µM | actives 0.98% (n = 360,000) | AID 1347056;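 active means compounds whose plate-normalised and pattern-corrected inhibition of the luciferase reporter signal at the single screening dose is 50% or more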
KKLEB cytotox: reduces viability of KKLEB cystic fibrosis airway cells; KKLEB CF airway cells viability, ATPlite luminescence, overnight; hits give low values; cells stimulated with P. aeruginosa culture filtrate; activity change (cytotoxicity), % at 5 µM; actives 0.36% (n = 360,000);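 active means corrected activity change at or below -50% at 5 µM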
CF NFkB block: cystic fibrosis NF-kB activation inhibition | actives 0.86% (n = 360,000) | KKLEB NF-kB-GFP reporter, PAF-induced, GFP fluorescence overnight | AID 588850 | inhibition, % at 5 µM;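 active means at least 50% inhibition at 5 µM, scaled per plate between neutral and stimulator controls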;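 further: PAF is a Pseudomonas aeruginosa culture filtrate used as stimulus; plate controls were PAF-stimulated DMSO wells for no effect and unstimulated DMSO wells for full effect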
TWEAK Fn14 block: inhibitors of TWEAK-Fn14 interaction signaling. TWEAK-stimulated Fn14 reporter cells, luciferase luminescence, 8 h. inhibition, % at 10 µM. actives 2% (n = 360,000); in the data active means inhibition above about 50%
* = called active by the depositor. Only some compounds are listed: those with a hit (about 4% of all), similar ones and a draw of the others.

Screening CC(=O)Nc1ccc(C=NN=C2c3ccccc3-c3ccccc32)cc1 returned Peg3 promoter 74*, HIF-2a inh -91, TROY NFkB inh -31, KKLEB cytotox -1, CF NFkB block -46 and TWEAK Fn14 block 6.
For CCOC(=O)c1oc2ccccc2c1CSc1nnc(-c2ccco2)o1 the results were Peg3 promoter 3, HIF-2a inh 14, TROY NFkB inh 2, KKLEB cytotox -10, CF NFkB block -3 and TWEAK Fn14 block 59*.
CCS(=O)c1ccccc1C(=O)OC(C)C(=O)Nc1ccc(S(=O)(=O)N2CCCC2)cc1 (configuration not stated) was read as Peg3 promoter 3, HIF-2a inh -5, TROY NFkB inh 5, KKLEB cytotox 16, CF NFkB block -4 and TWEAK Fn14 block 9.
Screening O=C(CCN1C(=O)/C(=C/c2ccc3c(c2)OCO3)SC1=S)Nc1ccccc1 returned Peg3 promoter -4, HIF-2a inh 11, TROY NFkB inh -8, KKLEB cytotox -1, CF NFkB block -5 and TWEAK Fn14 block -85.
For CCN1CCN(P2(=O)C=C(c3ccccc3)OC(c3ccccc3)=C2)CC1 the results were Peg3 promoter 21, HIF-2a inh 12, TROY NFkB inh -9, KKLEB cytotox -3, CF NFkB block 9 and TWEAK Fn14 block 15.
For Cn1c(-c2ccc(F)cc2)cnc1SCC(=O)N1CCCCC1 the results were Peg3 promoter -104, HIF-2a inh -80, TROY NFkB inh 17, KKLEB cytotox 1, CF NFkB block -8 and TWEAK Fn14 block 60*.
COc1ccc(C(=O)CCS(=O)(=O)c2ccc(C)cc2)cc1OC was read as Peg3 promoter 59*, HIF-2a inh 22, TROY NFkB inh 20, KKLEB cytotox 8, CF NFkB block 26 and TWEAK Fn14 block 5.
Screening COC(=O)c1cccc2c1-c1ccccc1/C2=N/O returned Peg3 promoter 12, HIF-2a inh 32, TROY NFkB inh 56*, KKLEB cytotox -15, CF NFkB block 72* and TWEAK Fn14 block 83*.
Oc1ccc(C[C@@H](CN2CCCC2CN2C(=S)NC[C@@H]2Cc2ccccc2)N2C[C@H](Cc3ccccc3)N(CC3CCCCC3)C2=S)cc1 (some centres not stated) was read as HIF-2a inh 2, TROY NFkB inh 8 and TWEAK Fn14 block 10.
O=C(NC1CCCC1)C(c1ccncc1)N(Cc1ccco1)C(=O)c1ccc(-c2ccccc2)[nH]1 (configuration not stated) was read as Peg3 promoter -15, HIF-2a inh -77, TROY NFkB inh -66, KKLEB cytotox -3, CF NFkB block 6 and TWEAK Fn14 block 0.
COc1cc(/C=C/C(=O)O)cc(S(=O)(=O)Nc2ccc3[nH]c(=O)[nH]c3c2)c1OC was read as Peg3 promoter 3, HIF-2a inh 7, TROY NFkB inh -1, KKLEB cytotox 0, CF NFkB block 1 and TWEAK Fn14 block 14.
COc1ccc(CNc2oc(COc3ccc(Cl)cc3)nc2C#N)cc1 was read as Peg3 promoter 26, HIF-2a inh 3, TROY NFkB inh 45, KKLEB cytotox 4, CF NFkB block -7 and TWEAK Fn14 block 31.
`CCO[C@@H]1OC(C(=O)NC2CC2)=C[C@H](c2coc3ccccc3c2=O)[C@H]1CCCO` gave Peg3 promoter -4, HIF-2a inh 17, TROY NFkB inh -7, KKLEB cytotox 13, CF NFkB block 7 and TWEAK Fn14 block 3.
For S=C1NCN(CCc2ccccc2)CN1Cc1ccccc1 the results were Peg3 promoter 4, HIF-2a inh 19, TROY NFkB inh 13, KKLEB cytotox -10, CF NFkB block 9 and TWEAK Fn14 block 96*.
For CCn1cc(C(=O)N2CCN(c3ccccn3)CC2)c(=O)c2cc(S(=O)(=O)N3CCC(C)CC3)ccc21 the results were Peg3 promoter 0, HIF-2a inh 9, TROY NFkB inh 11, KKLEB cytotox 19, CF NFkB block -4 and TWEAK Fn14 block 2.
For O=[N+]([O-])c1ccc(/C=N/Nc2nc(-c3ccccc3)c3cc(Br)ccc3n2)o1 the results were Peg3 promoter 62*, HIF-2a inh 5, TROY NFkB inh -20, KKLEB cytotox 3, CF NFkB block -22 and TWEAK Fn14 block 35.
For COc1ccc(NC(=O)N(C)C[C@H]2Oc3cc(Br)ccc3S(=O)(=O)N([C@H](C)CO)C[C@@H]2C)cc1 the results were Peg3 promoter 4, HIF-2a inh 6, TROY NFkB inh 4, KKLEB cytotox 8, CF NFkB block 20 and TWEAK Fn14 block -8.
Nc1ccc(N=Nc2ccccc2)c2ccccc12 was read as Peg3 promoter 3, HIF-2a inh -7, TROY NFkB inh -14, KKLEB cytotox 7, CF NFkB block -3 and TWEAK Fn14 block -5.
For C[C@H](NS(=O)(=O)c1ccc(Cl)cc1)C(=O)OCC(=O)NC(=O)Nc1ccc2c(c1)OCCO2 the results were Peg3 promoter -138, HIF-2a inh -49, TROY NFkB inh 2, KKLEB cytotox -13, CF NFkB block 7 and TWEAK Fn14 block 64*.
For O=C1N[C@H](Cc2ccccc2)COC(=O)[C@H](Cc2ccc(F)cc2)CC/C=C/C[C@H]1CC(=O)N(CCO)Cc1ccccc1 the results were Peg3 promoter 15, HIF-2a inh 12, TROY NFkB inh 2, KKLEB cytotox 0, CF NFkB block 4 and TWEAK Fn14 block 3.
`Cc1nc(C)c(-c2csc(Nc3ccc(Cl)cn3)n2)s1` gave Peg3 promoter -190, HIF-2a inh -164, TROY NFkB inh 8, KKLEB cytotox 19, CF NFkB block -22 and TWEAK Fn14 block 57*.
COc1ccc(/C=C/c2ccc3cccc(O)c3n2)cc1Br was read as Peg3 promoter -213, HIF-2a inh -242, TROY NFkB inh 54*, KKLEB cytotox 5, CF NFkB block -21 and TWEAK Fn14 block 72*.
For O=C(NC(NC(=S)Nc1cccc(Cl)c1)C(Cl)(Cl)Cl)OCc1ccccc1 (configuration not stated) the results were Peg3 promoter 53*, HIF-2a inh -14, TROY NFkB inh 58*, KKLEB cytotox -19, CF NFkB block 44 and TWEAK Fn14 block 54*.
Cc1onc(-c2ccccc2Cl)c1C(=O)Nc1ccc(CN2CCCC2)cc1 was read as Peg3 promoter 7, HIF-2a inh 11, KKLEB cytotox 8, CF NFkB block -6 and TWEAK Fn14 block 33.
Screening COc1ccccc1/C=C/C1(C(=O)NC2CCCC2)CC(=O)N1c1ccc(F)cc1 (configuration not stated) returned Peg3 promoter 40, HIF-2a inh 15, TROY NFkB inh 11, KKLEB cytotox -77*, CF NFkB block 80* and TWEAK Fn14 block 32.
`CCn1c(Sc2ccc([N+](=O)[O-])cn2)nnc1-c1ccco1` gave Peg3 promoter 9, HIF-2a inh 34, TROY NFkB inh 4, KKLEB cytotox -9, CF NFkB block 34 and TWEAK Fn14 block 55*.

Bioassay records as filed in PubChem.
